# Most compounds without a hit are left out; they make up all but 9.3% or so of the library.
# Vaccinia mCherry – qHTS for Stage-Specific Inhibitors of Vaccinia Orthopoxvirus: mCherry Reporter Primary qHTS | Vaccinia virus mCherry reporter infection, fluorescence | Potency, µM (highest dose often 36.5 µM), for the others: at the highest dose activity change, negative = inhibition, usual class: inhibitors | hit rate 0.63% among 310,000 | AID 720579, 2013; calls by dose curve; tested in A549 cells; note: potency is the fitted concentration of half-maximal effect; nearly all actives have a fitted effect of over 35% in size
# HCMV inh – qHTS Assay for inhibitors of the human cytomegalovirus (HCMV) | AID 1259415, 2018 | activity change, negative = inhibition, % at 57.5 µM | HFF cells, HCMV-luciferase reporter, 72 h; hits give low values | hit rate 4.5% among 410,000; in the data active = activity change below about -60%; inconclusive = no clear call, values can overlap the other calls; inactive = above about -39%
#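 Inhibition of viral replication was scored as loss of reporter luminescence in HFFs infected with HCMV-luciferase (MOI 1 PFU/cell) for 72 h; compounds tested at 2 doses, normalized to buffer and Salinomycin controls.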
# HCV inh – qHTS Assay for Inhibitors of Hepatitis C Virus (HCV). Huh7.5.1 HCVcc-Cre infection, luciferase reporter, 44 h. Potency, µM (top dose mostly 41.8 µM), inactives show at the highest dose activity change, negative = inhibition, actives largely listed as inhibitors. hit rate 3.4% among 340,000. AID 651820, 2012; note: potency is the fitted concentration of half-maximal effect
#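 A cell-based infection assay in which seeded cells (1,000 per well) receive test compound after 4 h, are inoculated with HCVcc-Cre at approximately 0.5 moi, and are incubated 44 h before luminescence detection.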
# FMDV antiviral – High Throughput Screening for Foot and Mouth Disease Virus Antivirals; FMDV antiviral cell-based qHTS; Potency, µM (top dose mostly 57.9 µM), without a hit: at the highest dose activity change, negative = inhibition, most hits filed as inhibitors; hit rate 1.2% among 410,000; AID 1159524, 2015; calls by dose curve; tested in HEK293T cells; note: read-out not given here; potency is the fitted concentration of half-maximal effect; nearly all actives have a fitted effect of over 45% in size
# VACV Venus inh – qHTS for Stage-Specific Inhibitors of Vaccinia Orthopoxvirus: Venus Reporter Primary qHTS | hit rate 0.46% among 330,000 | Potency, µM (doses to about 36.5 µM), without a hit: at the highest dose activity change, negative = inhibition, hits mostly inhibitors | Vaccinia virus Venus reporter expression, fluorescence; calls by dose curve; tested in A549 cells; note: potency is the fitted concentration of half-maximal effect; nearly all actives have a fitted effect of over 30% in size
# Sm TGR block – qHTS Assay for the Inhibitors of Schistosoma Mansoni Peroxiredoxins | Schistosoma mansoni thioredoxin glutathione reductase (TGR), Q962Y6 | purified TGR, DTNB reduction, TNB absorbance 405 nm | Potency, µM (titrated, usually from 114 µM), for the others: at the top dose activity change, negative = inhibition, actives largely listed as inhibitors | hit rate 3% among 360,000 | AID 485364, 2010; note: potency is the fitted concentration of half-maximal effect; nearly all actives have a fitted effect of over 60% in size
#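 First, TGR (20 nM dispensed) and NADPH were mixed with compound. Second, a 15 min room-temperature incubation followed. Third, further NADPH and then DTNB were added to start the reaction. Finally, TNB absorbance was monitored kinetically.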
# Numbers without * were called inactive; i = inactive; u = inconclusive; x = no result given; [ ] = another dose, or the depositor's remark. Unless noted, calls come from the whole dose curve; as a rule, active = well fitted curve in the direction sought with a large enough effect; inconclusive = small, poorly fitted or top-dose-only effect, or another doubt; inactive = no such curve, though single readings can be large; an effect the other way counts as inactive or inconclusive. % is set by controls: 0 for no effect and ±100 for the full control effect.
SMILES,Vaccinia mCherry,HCMV inh,HCV inh,FMDV antiviral,VACV Venus inh,Sm TGR block
CC(=O)Oc1ccc(N2C(=O)C3C(C2=O)C2C=CC3C23CC3)cc1[N+](=O)[O-] (stereo not given),x,20,22%,2%,x,18µM*
COC(=O)c1ccc(-c2cc3onc(-c4ccccc4)c3c(=O)n2C)cc1,-8%,3,28%,29%,-8%,3%
COc1ccc(-c2cn3c(C)c(C(=O)N4CCN(c5ccccc5F)CC4)sc3n2)cc1,15%,-60*,u,-11%,-10%,0%
CCN1CCN(C(c2cccc(F)c2)c2c(O)cc(C)n(CCOC)c2=O)CC1 (stereo not given),-15%,-9,x,-9%,-9%,4µM*
O=C(CSC1=NCCN1)Nc1ccccc1[N+](=O)[O-],u,2,12%,u,-5%,2%
CCOC(=O)c1sc(N(Cc2ccccc2)C(=O)CCl)nc1C,-21%,-25,18µM*,u,-12%,25µM*
CC(=O)c1ccc(OCc2cc(C(=O)N(C)C(C)c3nccs3)no2)cc1 (stereo not given),i[7.34 µM],9,-28%,-3%,-15%[7.34 µM],-11%
Cn1c(-c2sc3cc(C(F)(F)F)cnc3c2-c2cccnc2)n[nH]c1=S,-5%,-6,-1%,-18%,-16%,-4%
CC(C)C(C(=O)NCc1ccco1)N(C(=O)CNS(=O)(=O)c1ccccc1)c1ccccc1 (stereo not given),i,-34,3%,-17%,7%,x
Cc1sc(N/N=C/c2ccco2)nc1-c1ccccc1,-10%,-29,u,18%,-22%,-1%
Clc1cccc(-c2ccc(-c3nc4ccccn4c3NCc3ccccc3)cc2)c1,u,-80*,14µM*,-21%,u,x
Cc1ccc(C(=O)C2=C(O)C(=O)N(Cc3ccco3)C2c2cccc(Cl)c2)o1 (stereo not given),i,11,20%,39%,1%,50µM*
COc1ccc(C)cc1NC(=O)c1cccn(Cc2ccccc2Cl)c1=O,-16%,5,x,-8%,-13%,8%
COc1ccccc1CCn1cnc(-c2ccccc2F)c1CC(C)C,x,-83*,x,x,x,x
CCc1ccc(Nc2n[n+](-c3ccccc3)c(-c3c(Cl)cccc3Cl)s2)cc1,u,-98*,5.6µM*,28µM*,8.9µM*,-1%
Cc1ccc(SCc2ccc(C(=O)Nc3cccc([N+](=O)[O-])c3)cc2)cc1,-21%,35,11%,x,-15%,-7%
Cc1ccc(CNC(=O)CN2C(=O)COc3ccc(S(=O)(=O)N4CCC(C)CC4)cc32)o1,-13%,-36,-2%,1%,-4%,-1%
COCCOC(=O)c1[nH]c2c(c1C)C(=O)CC(c1cc(OC)ccc1OC)C2 (stereo not given),-19%,4,u,-9%,-25%,0%
O=C(NCc1ccccc1)C1Cc2c(-c3ccc4c(c3)OCO4)ccnc2O1 (stereo not given),-8%,-67*,x,-1%,u,x
Cc1nnc(NC(=O)c2ccc(S(=O)(=O)N3CCc4ccccc4C3)cc2)o1,x,-39,9%,-6%,x,11%
COc1ccccc1-c1ccc2c(c1)C(C)(Cc1ccc(Cl)cc1)C(=O)N2 (stereo not given),-1%,5,x,-7%,-8%,x
O=C(O)/C=C\C(=O)Nc1ccccc1C#Cc1ccccc1,x,-13,11µM*,35%,x,40µM*
CCOc1ccc(NS(=O)(=O)c2ccc(C(=O)N3CCCC(C)C3)cc2)cc1 (stereo not given),-28%,-63*,u,0%,-9%,2%
CCOc1ccc(NC(=O)C[n+]2ccc(N(C)C)cc2)cc1,-25%,-97*,13%,-28%,-24%,-7%
CS(=O)(=O)c1ccc(Sc2nc3ccccc3s2)c([N+](=O)[O-])c1,u,x,u,35µM*,u,u
COc1cccc(-c2csc(N3CCN(C(=S)NCC(C)C)CC3)n2)c1,-27%,-25,u,u,-17%,12%

# High-throughput results as filed in PubChem.
